Among the data in publication PMC7862700, “An all-to-all approach to the identification of sequence-specific readers for epigenetic DNA modifications on cytosine” are binding signal values, retold here.

Common to all, as to assay: DAPPL (digital affinity profiling via proximity ligation, sequencing); 10 mM Tris-HCl pH 7.5, 50 mM NaCl, 1 mM DTT, 4% glycerol, room temperature, 30 min; GST-TFs on glutathione beads, 16-mer random dsDNA library, 0.1% formaldehyde crosslink after washing; high values mean tight binding
What all share (conditions): protein: recombinant; tags: N-terminal GST; dsDNA, one strand shown

One experiment addresses T1, ELK3 (Homo sapiens, UniProt P41970 1-407).
T1 sequence: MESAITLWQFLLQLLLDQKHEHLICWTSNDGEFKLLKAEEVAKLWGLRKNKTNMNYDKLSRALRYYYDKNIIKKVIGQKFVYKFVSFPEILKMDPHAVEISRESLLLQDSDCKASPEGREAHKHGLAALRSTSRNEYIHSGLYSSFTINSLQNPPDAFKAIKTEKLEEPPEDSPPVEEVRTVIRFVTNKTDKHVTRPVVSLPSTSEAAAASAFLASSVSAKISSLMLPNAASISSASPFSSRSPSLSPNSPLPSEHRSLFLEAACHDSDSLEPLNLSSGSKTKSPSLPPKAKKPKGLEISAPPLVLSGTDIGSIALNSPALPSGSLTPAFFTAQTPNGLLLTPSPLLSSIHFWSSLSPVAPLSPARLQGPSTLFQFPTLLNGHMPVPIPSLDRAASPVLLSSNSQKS
A digest of the protocol: (§1)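 A tag-only sample was pooled with DNA-barcoded human transcription factors that had been expressed in yeast as GST fusions and captured on glutathione beads. The pools were incubated for 30 min at room temperature with 200 nmole of a random double-stranded 16-mer DNA library in Tris/NaCl/DTT/glycerol buffer, then washed, crosslinked with 0.1% formaldehyde, proximity-ligated (BsaI/T4 ligase, 1 h, 37 °C), PCR-amplified and sequenced on an Illumina NextSeq500. Binding signal is each hexamer's read frequency for a factor divided by its frequency for the tag-only sample.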

The target of a further experiment is ETV5 (Homo sapiens, UniProt P41161 1-510). A digest of the protocol: as §1
Sequence of ETV5 (P41161 whole entry): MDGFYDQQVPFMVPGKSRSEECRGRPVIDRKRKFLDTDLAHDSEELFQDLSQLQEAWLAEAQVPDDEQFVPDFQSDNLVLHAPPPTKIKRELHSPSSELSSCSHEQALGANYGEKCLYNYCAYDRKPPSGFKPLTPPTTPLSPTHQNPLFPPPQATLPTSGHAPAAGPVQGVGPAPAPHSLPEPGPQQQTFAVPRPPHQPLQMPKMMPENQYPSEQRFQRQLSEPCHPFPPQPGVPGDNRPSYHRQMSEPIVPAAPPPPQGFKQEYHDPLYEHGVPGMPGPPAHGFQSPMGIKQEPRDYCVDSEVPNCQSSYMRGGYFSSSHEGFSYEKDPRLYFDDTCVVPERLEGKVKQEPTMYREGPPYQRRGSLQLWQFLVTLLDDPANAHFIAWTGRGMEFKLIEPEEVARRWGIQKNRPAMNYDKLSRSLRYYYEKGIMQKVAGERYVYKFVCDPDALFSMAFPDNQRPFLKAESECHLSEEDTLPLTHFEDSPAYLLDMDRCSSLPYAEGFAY
In a further experiment the target is T2, ELK4 (Homo sapiens, UniProt P28324-2 1-405).
T2 sequence: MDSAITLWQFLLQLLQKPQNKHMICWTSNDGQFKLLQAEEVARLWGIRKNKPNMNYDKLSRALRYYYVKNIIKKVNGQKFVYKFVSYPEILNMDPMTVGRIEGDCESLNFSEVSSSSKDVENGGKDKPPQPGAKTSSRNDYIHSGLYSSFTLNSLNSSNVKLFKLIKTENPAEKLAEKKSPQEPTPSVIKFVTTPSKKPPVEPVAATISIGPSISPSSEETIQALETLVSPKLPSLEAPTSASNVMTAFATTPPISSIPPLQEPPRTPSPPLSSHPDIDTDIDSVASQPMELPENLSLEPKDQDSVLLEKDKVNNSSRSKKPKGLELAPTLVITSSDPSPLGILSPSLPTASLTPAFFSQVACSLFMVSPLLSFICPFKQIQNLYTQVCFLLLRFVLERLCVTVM
The essentials:
as §1

The target of another experiment is ETV1 (Homo sapiens, UniProt P50549 1-477). A digest of the protocol: as §1
Sequence of ETV1 (P50549 whole entry): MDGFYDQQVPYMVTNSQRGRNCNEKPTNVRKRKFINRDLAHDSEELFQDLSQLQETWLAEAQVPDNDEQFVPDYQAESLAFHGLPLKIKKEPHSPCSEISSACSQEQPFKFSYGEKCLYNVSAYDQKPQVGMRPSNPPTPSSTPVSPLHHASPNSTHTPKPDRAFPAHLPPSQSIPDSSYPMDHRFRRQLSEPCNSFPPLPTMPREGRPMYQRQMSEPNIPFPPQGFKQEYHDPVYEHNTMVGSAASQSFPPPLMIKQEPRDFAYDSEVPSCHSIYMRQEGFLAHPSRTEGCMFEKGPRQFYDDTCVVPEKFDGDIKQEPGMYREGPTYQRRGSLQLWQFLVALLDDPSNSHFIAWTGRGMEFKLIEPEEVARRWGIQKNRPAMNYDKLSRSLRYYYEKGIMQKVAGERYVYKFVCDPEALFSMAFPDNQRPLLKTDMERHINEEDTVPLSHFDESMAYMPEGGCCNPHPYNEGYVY
The target in a further experiment is T3, ETV3L (Homo sapiens, UniProt Q6ZN32 1-361).
T3 sequence: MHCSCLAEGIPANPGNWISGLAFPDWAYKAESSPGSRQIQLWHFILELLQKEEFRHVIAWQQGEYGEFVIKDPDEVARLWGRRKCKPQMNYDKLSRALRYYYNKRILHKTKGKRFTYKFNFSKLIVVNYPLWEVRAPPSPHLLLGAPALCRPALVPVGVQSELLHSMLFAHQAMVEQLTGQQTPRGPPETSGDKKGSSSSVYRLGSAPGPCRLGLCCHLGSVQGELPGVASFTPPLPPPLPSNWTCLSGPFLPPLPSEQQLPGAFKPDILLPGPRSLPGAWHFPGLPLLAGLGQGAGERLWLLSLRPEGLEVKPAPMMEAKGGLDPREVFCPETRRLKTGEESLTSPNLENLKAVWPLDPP
A digest of the protocol: as §1

The target in a further experiment is T4, ETV7 (Homo sapiens, UniProt Q9Y603 1-341).
T4 sequence: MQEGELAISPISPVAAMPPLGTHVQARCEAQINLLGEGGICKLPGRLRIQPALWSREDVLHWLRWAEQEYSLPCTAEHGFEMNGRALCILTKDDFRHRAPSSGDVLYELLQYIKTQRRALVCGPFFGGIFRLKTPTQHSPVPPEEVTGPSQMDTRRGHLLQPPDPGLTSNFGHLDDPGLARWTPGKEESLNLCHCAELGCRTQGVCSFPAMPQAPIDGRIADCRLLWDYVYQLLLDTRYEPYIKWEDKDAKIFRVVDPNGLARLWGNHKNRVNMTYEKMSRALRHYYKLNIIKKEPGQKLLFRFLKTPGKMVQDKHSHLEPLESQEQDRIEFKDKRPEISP
A digest of the protocol: as §1

Another experiment addresses ETV6 (Homo sapiens, UniProt P41212 1-452). The essentials:
as §1

In a further experiment the target is T5, ERG (Homo sapiens, UniProt P11308 1-479).
T5 sequence: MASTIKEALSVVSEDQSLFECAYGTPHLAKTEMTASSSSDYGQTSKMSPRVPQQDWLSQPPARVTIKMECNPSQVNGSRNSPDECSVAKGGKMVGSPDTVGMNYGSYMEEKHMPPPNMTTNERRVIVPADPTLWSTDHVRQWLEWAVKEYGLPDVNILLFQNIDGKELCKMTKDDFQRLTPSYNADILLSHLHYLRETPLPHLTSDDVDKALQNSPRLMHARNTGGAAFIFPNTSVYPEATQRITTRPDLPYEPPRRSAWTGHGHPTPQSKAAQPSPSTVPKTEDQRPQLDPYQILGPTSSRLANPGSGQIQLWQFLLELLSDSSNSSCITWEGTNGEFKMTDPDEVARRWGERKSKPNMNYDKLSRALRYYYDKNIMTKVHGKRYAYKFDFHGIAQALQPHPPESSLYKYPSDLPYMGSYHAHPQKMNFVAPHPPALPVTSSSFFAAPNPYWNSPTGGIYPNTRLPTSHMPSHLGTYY
A digest of the protocol: as §1

For a further experiment, the target named is ELF1 (Homo sapiens, UniProt P32519 1-619). A digest of the protocol: as §1
Sequence of ELF1 (P32519 whole entry): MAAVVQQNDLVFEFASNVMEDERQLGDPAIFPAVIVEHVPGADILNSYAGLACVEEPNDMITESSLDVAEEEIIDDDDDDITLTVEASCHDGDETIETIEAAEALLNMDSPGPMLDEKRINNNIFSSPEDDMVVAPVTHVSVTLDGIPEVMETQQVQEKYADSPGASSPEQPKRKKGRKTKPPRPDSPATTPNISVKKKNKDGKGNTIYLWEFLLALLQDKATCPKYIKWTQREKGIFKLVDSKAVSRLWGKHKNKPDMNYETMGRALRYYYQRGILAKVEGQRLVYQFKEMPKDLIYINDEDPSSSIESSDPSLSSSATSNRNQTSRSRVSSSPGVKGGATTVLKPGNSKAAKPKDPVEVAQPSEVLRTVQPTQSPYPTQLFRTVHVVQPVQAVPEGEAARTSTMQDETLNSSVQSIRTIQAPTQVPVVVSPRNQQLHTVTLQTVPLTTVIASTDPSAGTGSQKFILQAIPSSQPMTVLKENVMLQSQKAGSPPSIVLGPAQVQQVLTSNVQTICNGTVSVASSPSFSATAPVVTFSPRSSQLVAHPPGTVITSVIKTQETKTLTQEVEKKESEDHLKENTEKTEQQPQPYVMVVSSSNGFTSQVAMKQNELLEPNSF
Another experiment concerns the target T6, EHF (Homo sapiens, UniProt Q9NZC4 1-300).
T6 sequence: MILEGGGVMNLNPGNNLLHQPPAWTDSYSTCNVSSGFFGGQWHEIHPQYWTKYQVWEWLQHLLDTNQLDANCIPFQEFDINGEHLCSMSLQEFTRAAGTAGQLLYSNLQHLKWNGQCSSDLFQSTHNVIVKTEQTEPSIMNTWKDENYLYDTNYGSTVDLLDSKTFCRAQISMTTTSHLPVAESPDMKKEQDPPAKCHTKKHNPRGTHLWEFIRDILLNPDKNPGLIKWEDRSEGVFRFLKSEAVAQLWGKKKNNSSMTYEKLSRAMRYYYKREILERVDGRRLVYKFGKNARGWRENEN
A digest of the protocol: as §1

The target in a further experiment is T7, ELF3 (Homo sapiens, UniProt P78545 1-371).
T7 sequence: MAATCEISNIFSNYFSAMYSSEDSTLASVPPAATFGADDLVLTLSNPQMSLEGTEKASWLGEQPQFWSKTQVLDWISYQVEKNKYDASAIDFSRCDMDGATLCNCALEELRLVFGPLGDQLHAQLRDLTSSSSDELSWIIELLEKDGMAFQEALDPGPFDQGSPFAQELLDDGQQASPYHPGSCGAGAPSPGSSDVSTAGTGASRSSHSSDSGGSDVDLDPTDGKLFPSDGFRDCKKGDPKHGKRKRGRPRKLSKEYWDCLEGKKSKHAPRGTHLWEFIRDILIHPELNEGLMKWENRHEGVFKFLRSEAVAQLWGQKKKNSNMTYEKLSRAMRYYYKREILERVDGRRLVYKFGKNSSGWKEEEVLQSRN
The essentials:
as §1

In the next experiment the target is T8, ETV3 (Homo sapiens, UniProt P41162-2 1-143).
T8 sequence: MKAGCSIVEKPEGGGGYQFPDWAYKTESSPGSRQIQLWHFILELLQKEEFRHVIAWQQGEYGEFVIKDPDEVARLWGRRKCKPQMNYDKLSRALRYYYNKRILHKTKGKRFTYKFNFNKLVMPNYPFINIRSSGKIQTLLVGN
The essentials:
as §1

The next experiment addresses T9, GABPA (Homo sapiens, UniProt Q06546 1-454).
T9 sequence: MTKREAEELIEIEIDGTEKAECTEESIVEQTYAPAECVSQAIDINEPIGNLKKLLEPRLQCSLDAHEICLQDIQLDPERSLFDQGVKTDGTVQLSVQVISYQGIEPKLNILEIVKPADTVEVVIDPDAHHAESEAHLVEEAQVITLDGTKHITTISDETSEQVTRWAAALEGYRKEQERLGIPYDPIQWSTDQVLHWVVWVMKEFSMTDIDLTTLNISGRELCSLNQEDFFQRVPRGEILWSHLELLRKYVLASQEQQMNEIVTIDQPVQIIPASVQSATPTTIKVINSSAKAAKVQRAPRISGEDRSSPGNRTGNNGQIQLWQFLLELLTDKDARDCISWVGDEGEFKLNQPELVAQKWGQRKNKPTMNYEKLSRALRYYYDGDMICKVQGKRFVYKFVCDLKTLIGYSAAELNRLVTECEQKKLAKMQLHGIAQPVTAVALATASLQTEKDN
The essentials: as §1

Another experiment deals with T10, SPIC (Homo sapiens, UniProt Q8N5J4 1-248).
T10 sequence: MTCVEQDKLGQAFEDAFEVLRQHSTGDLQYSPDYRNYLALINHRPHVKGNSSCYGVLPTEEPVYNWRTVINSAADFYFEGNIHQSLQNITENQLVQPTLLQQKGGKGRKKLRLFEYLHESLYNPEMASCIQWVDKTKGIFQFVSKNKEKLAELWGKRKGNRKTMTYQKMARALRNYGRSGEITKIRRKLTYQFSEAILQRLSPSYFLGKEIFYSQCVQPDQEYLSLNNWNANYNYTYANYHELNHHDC
The essentials: as §1

Sequence of ETV6 (P41212 whole entry): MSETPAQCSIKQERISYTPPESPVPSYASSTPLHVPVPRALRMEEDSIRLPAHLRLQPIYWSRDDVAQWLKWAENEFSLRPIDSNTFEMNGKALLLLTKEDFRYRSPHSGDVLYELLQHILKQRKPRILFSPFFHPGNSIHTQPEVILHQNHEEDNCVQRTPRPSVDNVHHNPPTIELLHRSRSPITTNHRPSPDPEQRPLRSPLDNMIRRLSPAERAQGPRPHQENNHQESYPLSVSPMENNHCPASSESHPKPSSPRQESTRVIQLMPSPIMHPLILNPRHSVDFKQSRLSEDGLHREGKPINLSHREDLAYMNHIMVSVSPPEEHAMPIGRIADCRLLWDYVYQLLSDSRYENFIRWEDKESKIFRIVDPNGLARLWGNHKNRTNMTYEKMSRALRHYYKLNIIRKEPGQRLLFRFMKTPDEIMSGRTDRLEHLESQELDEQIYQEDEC

For AGCGGC, the binding signal with ELK3 was 1.03 fold enrichment (6-mer frequency, TF over GST control); in the experiment with ETV5 it was 1.03 fold enrichment (6-mer frequency, TF over GST control); with ELK4, 1 fold enrichment (6-mer frequency, TF over GST control); with ETV1 it was 1.09 fold enrichment (6-mer frequency, TF over GST control); with ETV3L, 1.01 fold enrichment (6-mer frequency, TF over GST control); with ETV7 it was 1.01 fold enrichment (6-mer frequency, TF over GST control). Besides, the binding signal with ETV6 is 1.15 fold enrichment (6-mer frequency, TF over GST control).

With GAAACC, the binding signal with ERG is 1.05 fold enrichment (6-mer frequency, TF over GST control); with ELF1, 1.04 fold enrichment (6-mer frequency, TF over GST control); with EHF it was 1.04 fold enrichment (6-mer frequency, TF over GST control); with ETV5, 1.05 fold enrichment (6-mer frequency, TF over GST control); with ELF3, 1.03 fold enrichment (6-mer frequency, TF over GST control); with ETV1, 1.02 fold enrichment (6-mer frequency, TF over GST control). The binding signal is 1.04 fold enrichment (6-mer frequency, TF over GST control) with ETV7; 1.02 fold enrichment (6-mer frequency, TF over GST control) with ETV3; 1.08 fold enrichment (6-mer frequency, TF over GST control) in the experiment with ETV6.

Take CGACGG: the binding signal was 1.09 fold enrichment (6-mer frequency, TF over GST control) with GABPA; 1.01 fold enrichment (6-mer frequency, TF over GST control) with ELF1; 1 fold enrichment (6-mer frequency, TF over GST control) in the experiment with ETV5; 1.15 fold enrichment (6-mer frequency, TF over GST control) in the experiment with SPIC; 1.02 fold enrichment (6-mer frequency, TF over GST control) with ELK4; 1.13 fold enrichment (6-mer frequency, TF over GST control) with ETV7. The binding signal with ETV3 was 1.05 fold enrichment (6-mer frequency, TF over GST control); in the experiment with ETV6 it was 1.03 fold enrichment (6-mer frequency, TF over GST control).
